Assay outcomes from PubChem.
Only some compounds are listed: those with a hit (about 7.2% of all), similar ones and a draw of the others.
HEK293 tox: HEK 293 cell cytotoxicity | HEK 293 viability, ATP luminescence (CellTiter-Glo), 48-72 h | Potency, µM (highest dose often 115 µM), for the others: at the highest dose activity change, negative = cytotoxicity, hits mostly inhibitors | 94,000 tested, 6.6% active | AID 1345083; note: % is set by controls: 0 for no effect and ±100 for the full control effect; nearly all actives have a fitted effect of over 60% in size
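250 HEK 293 cells/well; compound by pintool; incubated 48 or 72 hr at 37 degree Celsius; CellTiter-Glo added, 10 min RT, luminescence imaged.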
HEK293 viab: reduces viability of HEK-293 SNCA reporter cells | HEK-293-SNCA-luc viability, GF-AFC fluorescence, 24 h | Potency, µM (doses to about 57.1 µM), for the others: at the highest dose activity change, negative = cytotoxicity, hits mostly cytotoxic | 150,000 tested, 0.12% active;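 note: 0% = DMSO-treated cells and -100% = medium-only wells without cells; nearly all actives have a fitted effect of over 30% in size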
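Cytotoxicity counterscreen: after 24 h compound treatment of genome-edited SNCA-luciferase HEK-293 cells, live-cell protease substrate GF-AFC read by fluorescence after 30 min; activity scaled between DMSO (0%) and medium-only (-100%), curves Hill-fitted.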
3T3 cytotox: cytotoxic compounds in NIH 3T3 cells; NIH 3T3 viability, CellTiter-Glo ATP luminescence, 48-72 h; Potency, µM (doses to about 96.7 µM), for inactives: at the top dose activity change, negative = cytotoxicity, most hits filed as inhibitors; 94,000 tested, 4.3% active; note: % is set by controls: 0 for no effect and ±100 for the full control effect; nearly all actives have a fitted effect of over 55% in size
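ATP-dependent luminescence (CellTiter-Glo) served as the viability signal for NIH 3T3 cells treated with compound for 48 or 72 hr at 37 °C.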
NPR1 antag: blocks ANP-stimulated signaling of human Npr1 receptor; Potency, µM (top dose mostly 46.3 µM), for inactives: top-dose activity change, negative = inhibition, hits mostly inhibitors; 76,000 tested, 1.6% active; P16066; AID 1347048; HEK293 hNpr1 GloSensor cGMP, ANP-stimulated luminescence; calls by dose curve; note: % is set by controls: 0 for no effect and ±100 for the full control effect; nearly all actives have a fitted effect of over 60% in size
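HEK293 cells stably expressing human Npr1 and cGMP GloSensor pGS-40F, loaded 2 h with 2% GloSensor reagent, given compound 30 min at room temperature. Luminescence read before and 20 min after 0.1 nM hNppA.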
FLuc inh-1: Photinus pyralis luciferase inhibition. P08659. purified P. pyralis luciferase, luminescence, biochemical. Potency, µM (series often up to 115 µM), most hits filed as inhibitors. 76,000 tested, 2.5% active. AID 1347043; note: % is set by controls: 0 for no effect and ±100 for the full control effect; nearly all actives have a fitted effect of over 65% in size
Target sequence (P08659 whole entry, looked up): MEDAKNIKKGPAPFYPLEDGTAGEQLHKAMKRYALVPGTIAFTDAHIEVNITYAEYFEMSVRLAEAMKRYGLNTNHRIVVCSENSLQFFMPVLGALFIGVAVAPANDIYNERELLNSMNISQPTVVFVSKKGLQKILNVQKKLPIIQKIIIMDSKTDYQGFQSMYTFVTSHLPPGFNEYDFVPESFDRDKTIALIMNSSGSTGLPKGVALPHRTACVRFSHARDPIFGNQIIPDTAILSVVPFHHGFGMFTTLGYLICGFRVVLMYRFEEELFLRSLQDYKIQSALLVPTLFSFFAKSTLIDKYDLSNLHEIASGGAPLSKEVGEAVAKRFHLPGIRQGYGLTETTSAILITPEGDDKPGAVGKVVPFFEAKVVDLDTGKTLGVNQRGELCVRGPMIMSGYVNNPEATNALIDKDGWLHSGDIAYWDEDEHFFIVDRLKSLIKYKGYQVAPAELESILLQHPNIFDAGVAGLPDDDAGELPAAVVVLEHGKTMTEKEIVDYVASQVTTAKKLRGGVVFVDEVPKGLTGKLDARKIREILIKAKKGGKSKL
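FLuc 10nM, D-luciferin 10uM, ATP 10uM, Mg acetate 10mM, Tris acetate pH 7.5, Tween/BSA; cpd qHTS; enzyme added last; CCD luminescence.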
SNCA expr inh: inhibitors of alpha-synuclein (SNCA) gene expression; HEK-293 SNCA-luciferase knock-in, luminescence, 24 h; 140,000 tested, 0.17% active; Potency, µM (highest dose often 57.2 µM), inactives show at the top dose activity change, negative = inhibition, hits mostly inhibitors; AID 1671194;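 note: plate controls were DMSO cells for no effect and cell-free wells for full effect; nearly all actives have a fitted effect of over 45% in size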
FLuc SDR -ATP: firefly luciferase binding stabilization, ATP absent; shares compounds with FLuc inh-1; Purified FLuc-C-HiBiT, Nano-Glo HiBiT luminescence, no ATP; Potency, µM (top dose mostly 32.7 µM), for inactives: at the highest dose activation (signal gain), usual class: activators; 1,300 tested, 7.8% active; AID 1963318; note: nearly all actives have a fitted effect of over 55% in size
FLuc SDR ATP: firefly luciferase binding stabilization, ATP added. shares compounds with FLuc inh-1. purified FLuc-C-HiBiT + ATP, HiBiT complementation luminescence. Potency, µM (top dose mostly 32.7 µM), for the others: at the highest dose activation (gain of signal), hits mostly activators. 1,300 tested, 8.7% active. AID 1963319;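 note: signal reports ligand binding via conformational change of the enzyme rather than luciferase catalysis; % of control where 0% means no effect; nearly all actives have a fitted effect of over 55% in size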
FLuc inh-2: firefly luciferase enzyme inhibition | 1,300 tested, 42% active | shares compounds with FLuc inh-1 | purified FLuc-C-HiBiT enzyme, luciferin luminescence | Potency, µM (series often up to 32.7 µM), for inactives: at the highest dose activity change, negative = inhibition, hits mostly inhibitors; note: % is set by controls: 0 for no effect and ±100 for the full control effect; nearly all actives have a fitted effect of over 70% in size
The depositor's hits bear a star; i = inactive; ? = inconclusive; · = no result given; [ ] = another dose, or the depositor's remark. Unless noted, calls come from the whole dose curve; as a rule, active = well fitted curve in the direction sought with a large enough effect; inconclusive = small, poorly fitted or top-dose-only effect, or another doubt; inactive = no such curve, though single readings can be large; an effect the other way counts as inactive or inconclusive. Potency is the fitted concentration of half-maximal effect.

SMILES	HEK293 tox	HEK293 viab	3T3 cytotox	NPR1 antag	FLuc inh-1	SNCA expr inh	FLuc SDR -ATP	FLuc SDR ATP	FLuc inh-2
Cc1cc(C)cc(-c2ccc(CN3CCCC(NC(=O)NC4CCCC4)C3)cc2)c1 (configuration not stated)	?	-11%	?	·	·	-17%	·	·	·
CN(CC1CCCN(CCc2ccc(Cl)cc2)C1)C(=O)c1ccc(-n2cnnn2)cc1 (configuration not stated)	-19%	-5%	?	-1%	i	2%	·	·	·
O=C(C1CN(c2ccccc2)C(=O)N1)N1CCOCC1 (configuration not stated)	-4%[172 µM]	-8%[87.6 µM]	4%[138 µM]	0%[70.6 µM]	i	-7%[87.6 µM]	·	·	·
CC(C)c1ccc(Nc2n[nH]c(C(O)c3ccccc3)n2)cc1 (configuration not stated)	?	-10%[87.6 µM]	?	2%[70.6 µM]	?	4%[87.6 µM]	·	·	·
COc1ccc(NC(=O)c2cc(-c3ccc[nH]3)n[nH]2)cc1OC	-20%	-25%	-10%	-10%	?	-16%	·	·	·
COc1cccc(-c2ccc(CN3CCCC(NC(=O)c4ccc(C(F)(F)F)cc4)C3)cc2)c1 (configuration not stated)	-33%	-12%	-24%	·	·	29%	·	·	·
COC(=O)c1ccccc1NC(=O)CCc1c(C)nc2cc(-c3ccc(Cl)cc3)nn2c1C	·	-4%	·	·	·	?	9%	?	?
CC(C)(C)NC(=O)C[C@@H]1CCNC[C@@H]1Cc1cc(COc2ccccc2)on1	?	-6%[87.6 µM]	-17%[174 µM]	5%[70.6 µM]	i	-6%[87.6 µM]	·	·	·
CC(=O)N1CCN(C(=O)C2CCN(c3nccc(Nc4ccccc4Cl)n3)CC2)CC1	?	-9%[12.5 µM]	?	·	·	2%	·	·	·
CCOc1ccc2nc(NC(=O)c3ccccc3)sc2c1	·	-12%	·	·	·	-71%	?	?	0.88µM*
O=C(C1CCCN(Cc2cccc(-c3ccc(F)cc3F)c2)C1)N1CCC(c2ccccc2)CC1 (configuration not stated)	?	-11%	?	·	·	7%	·	·	·
CC1CNC(Cc2ccccc2)CN1C(=O)OC(C)(C)C (configuration not stated)	-19%[172 µM]	4%[87.6 µM]	-7%[138 µM]	·	·	-13%[87.6 µM]	·	·	·
O=C(NCCCc1ccccc1)c1ccc2nnc(-c3cncc(Cl)c3)n2c1	?	-17%	?	·	·	5%	·	·	·
COc1cccc(CN2CCc3nc(Nc4ccc5c(c4)OCCO5)ncc3C2)c1	·	-3%	·	·	·	109%	17%	13%	?
COCCN1CCOc2nc(-c3cc(F)cc(OC)c3)ncc2C1=O	-27%[172 µM]	2%[87.6 µM]	28µM*	?	1.6µM*	?	?	?	11µM*
O=C(NCc1cccnc1)[C@@H]1C[C@@H](c2ccc(F)cc2)N(Cc2ccccc2)C1	?	2%[87.6 µM]	?	1%[70.6 µM]	i	-12%[87.6 µM]	·	·	·
Cc1noc(C)c1-c1cc2cc(CO)oc2c(NCCOc2ccccc2)n1	?	-24%[87.6 µM]	?	-14%[70.6 µM]	i	-29%[87.6 µM]	·	·	·
CN1CCCN(C(=O)Nc2ccc3c(c2)OCCO3)c2ccccc21	-18%	1%	?	-16%	11µM*	96%	26%	?	?
C[C@@H]1C(=O)O[C@H]2[C@H]1CC[C@@]1(C)Cc3sc(NCCc4ccccn4)nc3[C@@H](C)[C@H]21	35µM*	-25%[87.6 µM]	?	?	4.5µM*	33%[87.6 µM]	?	17%[49.3 µM]	16µM*
Fc1ccc(-c2cn3cc(Cc4ccccc4)sc3n2)cc1	·	2%	·	·	·	-74%	?	?	0.28µM*
